CHX counter: affects cycloheximide protein synthesis inhibition readout, counter-screen. cell reporter, cycloheximide protein synthesis inhibition counterscreen. 12% of 300,000 active. AID 2314. max response, %; in the data active = max response mostly above about 13%, no sharp cut-off; inactive = mostly below about 14%; note: read at 38.3 µM for the half of the compounds with a filed dose; 0% is about no effect
Shiga inhibitor: blocks Shiga toxin action in Vero cells. inhibition, % at 38.7 µM. 9.2% of 290,000 active. Vero cells, Shiga toxin protein synthesis inhibition reporter; in the data active = inhibition mostly above about 28%, no sharp cut-off; inactive = mostly below about 43%; note: 0% is about no effect
NS1 inh: influenza NS1 inhibition; Potency, µM (doses to about 46.1 µM), for the others: at the highest dose activity, positive = more growth; 0.4% of 270,000 active; AID 2326; calls by dose curve; note: potency is the fitted concentration of half-maximal effect; actives are rising curves; nearly all actives have a fitted effect of over 50% in size
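In this qHTS, NS1 from influenza A is expressed in budding yeast, where it slows growth. Cells are switched from glucose to 2% galactose medium (pH 6.0, -URA), treated with compound, and growth recovery is read at OD600.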
Pf growth 96h: P. falciparum growth inhibition at 96 hour, primary screen for plastid delayed-death inhibitors. 6.9% of 320,000 active. P. falciparum luciferase reporter growth, 96 h. Potency, µM (titrated, usually from 28.7 µM), for inactives: at the top dose activity change, negative = inhibition, hits mostly inhibitors. AID 504834; note: potency is the fitted concentration of half-maximal effect; % is set by controls: 0 for no effect and ±100 for the full control effect
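P. falciparum expressing integrated firefly luciferase grown in erythrocytes (2% hematocrit, 0.05% parasitemia final) with compounds for 96 hours at 37 C, 5% CO2. Growth inhibition read as loss of luminescence after adding luciferase detection reagent.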
Pf growth 48h: P. falciparum growth inhibition at 48 hours (one generation); P. falciparum luciferase growth in erythrocytes, 48 h; Potency, µM (titrated, usually from 28.7 µM), for the others: top-dose activity change, negative = inhibition, actives largely listed as inhibitors; 5.9% of 310,000 active; note: potency is the fitted concentration of half-maximal effect; % is set by controls: 0 for no effect and ±100 for the full control effect
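Compounds are pin-transferred into medium, infected erythrocytes (2% hematocrit, 0.1% parasitemia final) are added, and plates sit one parasite generation at 37 C in 5% CO2. Detection reagent is then added and luminescence measured.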
The depositor's hits bear a star; u = inconclusive; x = not tested or not shown; [ ] = remark or other dose. This is a sample that favours compounds with a hit; in the whole collection about 21% have one here. Unless noted, calls come from the whole dose curve; as a rule, active = well fitted inhibition curve with a large enough effect; inconclusive = small, poorly fitted or top-dose-only effect, or another doubt; inactive = no such curve, though single readings can be large or run the other way.

SMILES	CHX counter	Shiga inhibitor	NS1 inh	Pf growth 96h	Pf growth 48h
O=C(CCl)N1c2ccccc2CCc2ccccc21	-1.7	-8.8	-23.6%	u	10.4µM*
COc1ccc(OCc2cc(C(=O)N3C[C@@H](C)O[C@@H](C)C3)no2)c(Cl)c1	40.4*	94.4*	-1.0%	10.8%	10.1%
Cc1ccc2nc(SC(C)C(=O)N3CCCC3)[nH]c2c1 (stereo not drawn)	25.2*	57.1*	0.7%	39.8%	41.1%
COc1cccc(C(=O)Nc2ccc(NC(=O)c3ccco3)nc2)c1	62.8*	193.8*	-55.9%	x	224.9%
COc1cccc(NC(=O)CN(C)C(=O)c2cccc(S(=O)(=O)N3c4ccccc4CC3C)c2)c1 (stereo not drawn)	x	x	x	u	-23.6%
COc1ccc(OC)c(-c2nc(CN3CCN(C(=O)c4ccco4)CC3)c(C)o2)c1	-2.4	-8.2	7.8%	u	u
O=C(NC1CC1)C1=C[C@@H](C2CCCCC2)C[C@@H](OCc2ccc(CO)cc2)O1	1.4	-7.2	2.1%	u	u
O=C(/C=C/c1cccc([N+](=O)[O-])c1)NCc1ccccc1	6.3	-9.7	7.7%	23.4%	u
Cc1ccccc1C([O-])=Nc1ccc[n+](-c2nc3ccccc3nc2NS(=O)(=O)c2ccccc2)c1	-3.1	20.0	1.1%	11.7µM*	u
[ClH+][Cu][ClH+].[Cu].[OH2+]c1ccc2ccccc2c1CN1CCCCC1.[OH2+]c1ccc2ccccc2c1CN1CCCCC1	x	x	0.0%	x	x
COCCCN1C(=O)C(=O)/C(=C(/O)c2ccc(S(=O)(=O)N3CCOCC3)cc2)C1c1ccc(C(C)C)cc1 (stereo not drawn)	-0.4	24.2	4.2%	0.0%	-0.7%
CC1CCCN(S(=O)(=O)c2ccc(NC(=O)C3CCN(C(=O)C(C)(C)C)CC3)cc2)C1 (stereo not drawn)	x	x	x	6.57µM*	5.22µM*
Cn1ncnc1SCc1cn2cccnc2n1	-2.5	-30.8	-0.9%	10.6%	10.7%
Fc1cccc(NC(=S)NNc2c3ccccc3nc3ccccc23)c1	7.9	16.8	x	0.5%	2.08µM*
CC(C)N1C(=O)c2ccccc2C1C(=O)NC1CCCCCC1 (stereo not drawn)	3.6	2.7	u	0.738µM*	-15.1%
COc1ccc(C(=O)NCCNC(=O)c2ccccn2)cc1	-1.5	7.0	-0.3%	65.9%	-5.5%
CC1=C(C(=O)N2CCOCC2)C(c2cc(C)ccc2C)NC(=S)N1 (stereo not drawn)	9.9	-9.6	x	-11.7%	u
O=C(CSc1cccs1)Nc1ccc2ccccc2c1	45.9*	125.3*	-33.5%	95.6%	35.9%
COc1cc(Br)c(-c2sc(Nc3ccccc3)n[n+]2-c2ccc(F)cc2)cc1OC	-2.3	-2.9	-14.5%	3.7µM*	1.85µM*
CCOc1ccc(C(=O)NCC(=O)N2CCN(c3ccccc3O)CC2)cc1	-0.8	-3.7	6.7%	-23.1%	u
Nc1ccc(S(=O)(=O)N2CCCC2C(=O)O)cc1 (stereo not drawn)	-0.3	8.3	3.8%	17.0%	5.2%
COc1ccc(-n2c(Cc3cccn3C)nnc2SCC(=O)N2CCCc3ccccc32)cc1	-4.5	-11.4	u	12.9%	u
Cc1ccc(NC(=S)NC(=O)C2CC2)cc1Cl	28.1*	52.9*	-22.2%	9.28µM*	-25.6%
CC1CCN(C(=O)CSCC(=O)Nc2nc(-c3cccs3)cs2)CC1	10.3*	44.9*	-27.3%	u	-8.1%
CN(C)S(=O)(=O)c1ccc(N2CCCC2)c(C(=O)NC(c2ccccc2)c2ccccc2)c1	-5.5	-17.0	8.2%	x	0.828µM*
SMILES	CHX counter	Shiga inhibitor	NS1 inh	Pf growth 96h	Pf growth 48h
Cc1onc(C(=O)Nc2sc3c(c2C#N)CCCC3)c1[N+](=O)[O-]	33.4*	81.5*	x	-0.6%	32.9%
C/C=C1/NN(CCCN2CCN(c3cccc(Cl)c3)CC2)C(=O)N1CCOc1ccccc1	13.4	-9.6	x	-15.7%	-17.9%
CC(C)n1c(O)c(N=NC(=O)c2ccccc2NS(=O)(=O)c2cccs2)c2ccccc21	-9.8	-13.0	-2.2%	u	-15.8%
Cc1ccc(O)c(NC(=O)c2cc(-c3cccs3)on2)c1	21.2*	79.0*	-3.1%	14.2%	u
Cn1cc(CN2CCN(Cc3cccnc3)CC2)c(-c2ccc3c(c2)OCCO3)n1	9.4	-4.4	-1.2%	u	-13.5%
O=C(c1cc(-c2ccccc2)on1)N1CCCC1	30.1*	148.8*	4.7%	x	308.1%
Cc1ccc(C(=O)NCCCNC(=O)c2ccco2)cc1	-2.5	-10.8	-11.9%	-3.9%	19.1%
COc1ccc(NC(=O)CN(C)C(=O)c2cccc(NS(=O)(=O)c3ccc(Br)cc3)c2)cc1	x	x	x	16.1%	9.1%
